# Source: PubChem
# ZTA counter: counter-screen for EBNA-1 inhibitors: inhibitors of Epstein-Barr virus ZTA | P03206 | ZTA-DNA binding, fluorescence polarization | inhibition, % at 11 µM | actives 0.15% (n = 320,000) | AID 2234; in the data active means inhibition above about 33%
# Target sequence (P03206 whole entry, looked up): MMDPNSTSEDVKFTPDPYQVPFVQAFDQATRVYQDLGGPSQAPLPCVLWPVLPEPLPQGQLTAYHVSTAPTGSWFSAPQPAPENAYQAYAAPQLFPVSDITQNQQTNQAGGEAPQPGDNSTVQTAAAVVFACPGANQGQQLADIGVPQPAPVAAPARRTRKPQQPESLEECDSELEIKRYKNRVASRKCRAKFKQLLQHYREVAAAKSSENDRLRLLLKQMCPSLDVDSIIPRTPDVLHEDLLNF
# PAFAH1B3 inh: inhibitors of human PAFAH1B3; Q15102; inhibition, % at 3.39 µM; recombinant PAFAH1B3, FP-rhodamine probe, fluorescence polarization; actives 0.28% (n = 340,000);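 active means inhibition above the screen-wide average of all tested compounds plus 3 SD, cut at about 25% in these data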
# Target sequence (Q15102 whole entry, looked up): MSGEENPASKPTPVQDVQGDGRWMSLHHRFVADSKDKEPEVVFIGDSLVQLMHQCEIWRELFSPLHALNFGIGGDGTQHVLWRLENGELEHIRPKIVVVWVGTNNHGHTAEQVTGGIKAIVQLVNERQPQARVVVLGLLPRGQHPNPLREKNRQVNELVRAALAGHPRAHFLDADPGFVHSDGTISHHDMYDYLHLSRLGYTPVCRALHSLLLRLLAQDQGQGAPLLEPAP
# pPAFAH FP inh: inhibitors of human plasma PAF acetylhydrolase (pPAFAH) | recombinant pPAFAH, FP-rhodamine probe fluorescence polarization | inhibition, % at 3.39 µM | actives 1.5% (n = 330,000);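 active means inhibition above the mean inhibition across the screen plus 3 SD, cut at about 25% in these data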;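 further: inhibitors block binding of the rhodamine activity-based probe so polarization drops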
# EBNA-1 inh: blocks EBNA-1 binding to DNA. EBNA-1 DNA binding, fluorescence polarization. inhibition, % at 14.8 µM. actives 0.34% (n = 300,000). AID 1950; in the data active means inhibition above about 28%
# PAFAH2 FP inh: inhibitors of human PAFAH2; actives 0.99% (n = 340,000); recombinant PAFAH2, FP-rhodamine activity probe, fluorescence polarization; inhibition, % at 3.39 µM;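 active means inhibition above the mean over all tested compounds plus 3 SD, cut at about 30% in these data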;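 further: inhibitors block probe labeling of enzyme so polarization drops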
# PAFAH1B2 FP inh: blocks human PAF acetylhydrolase 1b catalytic subunit 2; P68402; recombinant PAFAH1B2, FP-rhodamine activity probe, fluorescence polarization; inhibition, % at 3.39 µM; actives 1.2% (n = 340,000);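 active means inhibition above the mean of all tested compounds plus 3 SD, cut at about 24% in these data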
# A number is an active result; – = inactive; · = not tested or not shown; + = active, no number; ! = a repeat was not active. The list is not random: actives were taken first. Their share in the collection is about 2.9%.
SMILES,ZTA counter,PAFAH1B3 inh,pPAFAH FP inh,EBNA-1 inh,PAFAH2 FP inh,PAFAH1B2 FP inh
O=C(COC(=O)CCC1CCCC1)NCc1ccc(Cl)cc1,–,–,30,–,–,–
COCCCNC(=O)COC(=O)c1ccc(-c2nc3ccccc3s2)s1,–,–,27.7,–,–,–
CCN1CC(CN(C)Cc2nc(-c3ccco3)oc2C)CC1=O (configuration not stated),–,–,–,–,–,–
O=C(NCC1CCCO1)C1CCN(S(=O)(=O)c2ccc(Br)cc2)CC1 (configuration not stated),–,–,–,–,–,–
Cc1cn2c(=O)c(C(=O)N3CCN(c4ccccc4)CC3)cnc2s1,–,–,–,–,–,–
CCc1cc(C(=O)N=Nc2c(O)[nH]c3ccc([N+](=O)[O-])cc23)c2ccccc2n1,–,–,33,–,–,–
CCOc1ccc(NS(=O)(=O)c2ccc(-c3coc(C)n3)cc2)cc1,–,–,29,–,–,–
O=C(CN(c1ccccc1)S(=O)(=O)c1ccc(F)cc1)NCc1cccs1,–,–,–,·,–,–
N#CC1=C(SCc2ccccc2)NC(=O)CC1c1ccc(O)cc1 (configuration not stated),–,–,26,–,–,–
N#C/C(=N\Nc1ccc(F)cc1)C(=O)C1CC1,–,·,–,–,·,·
Cc1ccc(NC(=S)NNc2ccc([N+](=O)[O-])cc2S(=O)(=O)Nc2ccccc2C(=O)O)cc1C,–,–,29.0,–,38.4,25.1
O=C(COc1ccc(S(=O)(=O)Nc2ccccc2)cc1)NCc1ccncc1,–,–,27,–,–,–
CC(Sc1nnc(C2CC2)n1C1CC1)C(=O)Nc1ccccc1C#N (configuration not stated),–,–,–,·,–,–
CC(C)(c1ccccc1)c1ccc(OCCN2CCOCC2)cc1,–,–,26.6,–,–,–
COCCCNC(=O)C(C)N1c2cccc3cccc(c23)S1(=O)=O (configuration not stated),·,–,·,·,–,–
CCN(C(=O)CN1C(=O)S/C(=C\c2cccc(OC)c2)C1=O)C1CCS(=O)(=O)C1 (configuration not stated),–,–,–,–,–,–
O=C1c2ccccc2-c2cccc(C(=O)N3CCCCCC3)c21,–,–,–,–,–,–
CCOc1ccc(OCCC(=O)OCC(=O)NCc2ccccc2)cc1,–,–,32,–,–,–
O=C1CSC(c2ccc([N+](=O)[O-])cc2)N1CCN1CCCCC1 (configuration not stated),–,–,–,–,–,–
O=C(O)c1ccc(Nc2nc(-c3ccccc3)cs2)cc1,–,–,–,–,–,25
COc1ccc(Cn2nnnc2C(c2cc3cccc(C)c3[nH]c2=O)N2CCN(C)CC2)cc1 (configuration not stated),–,–,–,–,–,28.6
COc1cc(NC(=O)c2cc(OC)c(OC)c(OC)c2)c2ncccc2c1,·,–,·,·,–,27
COc1ccc(Cc2noc(CN3CCCN(C4Cc5ccccc5C4)CC3)n2)cc1OC,–,–,–,–,–,–
Cc1ccc(OCCC(=O)OCC(=O)NCc2ccccc2)cc1,–,–,30,–,–,–
Cc1noc(C)c1COc1ccccc1C(=O)NCCOc1ccccc1,·,–,·,·,–,–
SMILES,ZTA counter,PAFAH1B3 inh,pPAFAH FP inh,EBNA-1 inh,PAFAH2 FP inh,PAFAH1B2 FP inh
O=C(CNC(=O)c1ccc(F)cc1)N/N=C/c1cccnc1,–,–,–,–,–,–
Oc1ccc(C=Nc2ccc(N3CCOCC3)cc2)c(O)c1,–,–,25.6,–,–,–
CC(=O)C1=C(C)Nc2ncnn2C1c1cccc(Br)c1 (configuration not stated),–,–,–,–,–,–
Oc1ccccc1CNc1cccc2cccnc12,–,–,33.5,–,–,–
Cc1ccc(C(=O)CSc2nnc(-c3ccco3)n2Cc2ccccc2)cc1,–,–,–,–,–,–
COc1ccc(NS(=O)(=O)c2cccc(C(=O)NCc3cccnc3)c2)cc1,–,–,27,–,–,–
Cc1ccc(NC(=O)C2(c3ccc([N+](=O)[O-])cc3)CCCC2)cc1,–,–,–,–,–,25
O=C(O)c1ccc(N/N=C/c2ccc(OC(=O)c3ccccc3Cl)cc2)cc1,–,–,27,–,–,–
N#Cc1c(N)sc2c1CCCCCC2,–,–,–,–,–,28.5
O=C1c2cccc3c(O)ccc(c23)C(=O)N1c1ccc(Cl)cc1,–,27,28,–,42,–
CC1(C)Cc2ccccc2C2=C(C(=O)N3CCCCCC3)C(=O)C(=O)N21,–,–,–,–,–,61.4
O=S(=O)(c1ccc(F)cc1)N1CCN(C(=S)NCCc2ccccc2)CC1,–,–,–,–,–,24.4
O=C(O)c1cccc(S(=O)(=O)Nc2ccc(N3CCCCC3)cc2)c1,·,–,26.7,·,–,–
CC1=C[C@H](C)[C@H](c2c(F)cccc2Cl)CC1=O,–,–,–,–,–,–
CCCCn1c(N)c(N(CCOC)C(=O)CSc2nnc(-c3ccc(F)cc3)n2N)c(=O)[nH]c1=O,–,–,–,–,–,–
O=C1CCN(S(=O)(=O)c2ccc(Cl)cc2)CC1,–,–,–,–,–,24.8
O=C(CSc1nnc(C2CC2)n1-c1ccccc1)N1CCCC1,·,–,–,·,–,–
COc1ccc(CNC(=O)CCn2c(=O)[nH]c3ccccc3c2=O)cc1,–,–,–,–,–,–
CC(=O)N(CN1C(=O)c2ccccc2C1=O)c1cccc(C)c1,–,–,–,–,–,–
Nc1sc(-c2ccccc2)c(Cc2ccccc2)c1C(=O)O,–,–,–,–,–,–
O=C(CSc1nc2c([nH]c3ccccc32)c(=O)n1-c1ccccc1)N1CCOCC1,–,–,–,–,–,–
COc1ccc(S(=O)(=O)/N=C2/NC(=O)/C(=C/c3ccco3)S2)cc1,–,–,32,–,–,–
CC(=O)Nc1ccc(S(=O)(=O)N2CCC(C(=O)NCCc3ccc(Cl)cc3)CC2)cc1,·,–,·,·,–,27.4
CCC(/C=C1\Sc2ccc(OC)cc2N1CCO)=C\c1sc2ccc(OC)cc2[n+]1CCO,84,–,–,45,–,–
CC(C)(C)c1nc(NC(=O)Nc2ccccc2)sc1Br,–,–,–,–,–,–
SMILES,ZTA counter,PAFAH1B3 inh,pPAFAH FP inh,EBNA-1 inh,PAFAH2 FP inh,PAFAH1B2 FP inh
CC(/C=C1\SC(=S)N(CCCC(=O)Nc2ccc(C(=O)O)c(O)c2)C1=O)=C\c1ccccc1,–,·,30.8,–,·,·
COc1cccc(N2CCN(CC(=O)Nc3ccc(SC(F)F)cc3)CC2)c1,–,–,–,–,–,–
O=C(NN1C(=O)/C(=C/c2cccnc2)SC1=S)C(c1ccccc1)c1ccccc1,–,–,–,–,–,27
OCCC1CN(Cc2c(F)cccc2Cl)CCN1C1CCCCC1 (configuration not stated),–,–,32.5,–,–,–
C=CCn1c(SCC(=O)c2cccs2)nc2sc(C)cc2c1=O,–,–,25,–,–,–
O=S(=O)(c1ccc(Cl)cc1)N1CCC(c2nc3ccccc3[nH]2)CC1,–,–,–,–,–,27.2
